PubChem BioAssay (NCI)
Compounds without any hit were thinned out: in the full panel of roughly 79,000, 15% have a hit. Values without a mark were called inactive. Activity calls are given as the source filed them. Cut-off read from the data, not from the text of the source: active = growth inhibition above about 70%; inactive = the rest.

Assay: NCI Yeast Anticancer Drug Screen. Data for the mlh1 rad18 strain (AID 175)
Conditions: S. cerevisiae mlh1 rad18 strain growth inhibition; at 50.0 µM; stronger effect = higher value
Summary of the method: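 Read-out is yeast growth inhibition, calculated against vehicle-only controls. The compound was applied to a strain engineered with DNA damage repair alterations.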

Compared with CN1CCN(C(=O)NC2CCCCC2)CC1, COC(=O)c1cc2cccn2cn1 is lower in growth inhibition: -7.6% for the first, -8.85% for the second.

First: O=CC1=CCC2c3[nH]c4ccccc4c3CCN2C1 (centres undefined)
Second: CC1(C)c2ccccc2C(=O)c2ccccc21
The growth inhibition of the first is higher: 19.8% for the first, 5.45% for the second.

Going from C=C1C(=O)OC2C1C(OC(=O)/C(=C/C)COC(C)=O)CC1(CO1)C1C(OC(=O)/C(=C/C)CO)C=C(C)C21 (centres undefined) to CCCCCCCCCCCO/N=C\c1c2c(O)c3c(O)c(C)c4c(c3c1O)C(=O)C(C)(O/C=C\C(OC)C(C)C(OC(C)=O)C(C)C(O)C(C)C(O)C(C)/C=C\C=C(\C)C(=O)N2)O4 (centres undefined), the growth inhibition rises from -8.05% to 26.2%.

First: CCc1ccccc1OCC(O)CO (centres undefined)
Second: Cc1ccc2nc(CN(CCO)CCO)cc(=O)n2c1
The growth inhibition of the first is lower: 27.8% for the first, 28.4% for the second.

First: CCOC(=O)C(C)(C(C)=O)c1nc(=S)[nH]c(=S)[nH]1 (centres undefined)
Second: CCOC(=O)C1CC(=O)c2cc(OC)c(OC)cc2C1c1ccc(OC)c(OC)c1 (centres undefined)
The growth inhibition of the first is higher: -5.1% for the first, -26.4% for the second.

Going from CCCCCCCCCCCCCCCCS(=O)(=O)N/N=C(\c1ccc(C(C)C)cc1)N1CCOCC1 to NC(=O)C(=CNC(=S)Nc1ccc(S(=O)(=O)Nc2ccccn2)cc1)C(N)=O, the growth inhibition falls from 5.75% to -26.8%.

Molecule C1CSCCSCSCCS1 has a growth inhibition of 17.8%.

With O=C1c2cc([N+](=O)[O-])cc3cc([N+](=O)[O-])cc(c23)C(=O)N1CCNCCNCCNCCN1C(=O)c2cc([N+](=O)[O-])cc3cc([N+](=O)[O-])cc(c23)C1=O the growth inhibition was 86.1% (active).
